HCV inhibitor: HCV inhibition. Huh7.5.1 HCVcc-Cre infection, luciferase reporter, 44 h. Potency, µM (titrated, usually from 41.8 µM), for the others: top-dose activity change, negative = inhibition, most hits filed as inhibitors. actives 3.4% (n = 340,000). AID 651820; note: potency is the fitted concentration of half-maximal effect; % is set by controls: 0 for no effect and ±100 for the full control effect
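Infectious HCV cell culture screen: compound-treated cells (1,000/well, pre-plated 4 h) are infected with HCVcc-Cre at roughly 0.5 moi and grown 44 h. Infection is quantified by luciferase signal after 15 min substrate incubation at room temperature.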
Pf growth 48h: P. falciparum growth inhibition at 48 hours (one generation). P. falciparum luciferase growth in erythrocytes, 48 h. Potency, µM (series often up to 28.7 µM), for inactives: top-dose activity change, negative = inhibition, actives largely listed as inhibitors. actives 5.9% (n = 310,000); note: potency is the fitted concentration of half-maximal effect; % is set by controls: 0 for no effect and ±100 for the full control effect
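Luciferase-expressing P. falciparum in infected erythrocytes (2% hematocrit, 0.1% parasitemia final) in RPMI 1640/0.5% Albumax were exposed to compound for 48 hours at 37 C, 5% CO2; growth read as luminescence.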
Shiga toxin inh: inhibitors of Shiga toxin in Vero cells; Vero cells, Shiga toxin protein synthesis inhibition reporter; inhibition, % at 38.7 µM; actives 9.2% (n = 290,000); in the data active = inhibition mostly above about 28%, no sharp cut-off; inactive = mostly below about 43%; note: 0% is about no effect
CHX counter: counter-screen hit for Shiga toxin inhibitors, cycloheximide; actives 12% (n = 300,000); cell reporter, cycloheximide protein synthesis inhibition counterscreen; max response, %; in the data active = max response mostly above about 13%, no sharp cut-off; inactive = mostly below about 14%; note: read at 38.3 µM for the half of the compounds with a filed dose; 0% is about no effect
Pf growth 96h: P. falciparum growth inhibition at 96 hour, primary screen for plastid delayed-death inhibitors; P. falciparum luciferase reporter growth, 96 h; Potency, µM (titrated, usually from 28.7 µM), for the others: at the highest dose activity change, negative = inhibition, actives largely listed as inhibitors; actives 6.9% (n = 320,000); AID 504834; note: potency is the fitted concentration of half-maximal effect; % is set by controls: 0 for no effect and ±100 for the full control effect
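Readout is luminescence from an integrated firefly luciferase in P. falciparum. Red cells, 2% hematocrit and 0.05% parasitemia final, were cultured with compound through two parasite generations (96 hours) at 37 C, 5% CO2.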
HCMV antiviral: inhibitors of human cytomegalovirus. HFF cells, HCMV-luciferase reporter, 72 h; stronger effect = lower value. activity change, negative = inhibition, % at 57.5 µM. actives 4.5% (n = 410,000); in the data active = activity change below about -60%; inconclusive = no clear call, values can overlap the other calls; inactive = above about -39%; note: % is set by controls: 0 for no effect and ±100 for the full control effect
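Steps: HFFs plated, 16 h 37C; compounds added; HCMV-luciferase added to MOI 1 PFU/cell; 72 h 37C; OneGlo reagent, 5 min room temperature; luminescence read, normalized to controls.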
Numbers without * were called inactive; ? = inconclusive; . = no result given; + = active, no number; [ ] = another dose, or the depositor's remark. Rows were chosen to be rich in hits. Some 21% of all compounds tested hit in one or more screens of this group. Unless noted, calls come from the whole dose curve; as a rule, active = well fitted inhibition curve with a large enough effect; inconclusive = small, poorly fitted or top-dose-only effect, or another doubt; inactive = no such curve, though single readings can be large or run the other way.

SMILES | HCV inhibitor | Pf growth 48h | Shiga toxin inh | CHX counter | Pf growth 96h | HCMV antiviral
C#CCOc1ccc(C(=O)N(C)c2ccccc2I)cc1 | . | . | 15 | 20 | . | .
COc1cccc(NC(=O)CN(C)C(=O)c2ccc(OCc3ccccc3)c(OC)c2)c1 | -35% | 4% | . | . | -20% | -29
O=C(Cc1c(Cl)cccc1Cl)Nc1ccncc1 | -12% | -5% | -10 | -2 | ? | 6
CC(C)(C)c1ccc(-c2nnc(SCC(=O)Nc3sc4c(c3C#N)CCCC4)o2)cc1 | -16% | 16% | -12 | -1 | 40% | -102*
Cc1ccsc1CN(C(=O)c1ccc(Br)cc1)C1CCS(=O)(=O)C1 (stereo not given) | . | . | . | . | . | -7
CN(C)CCCCl | . | . | . | . | . | 1
Cc1ccc2nc3c(cc(C(N)=S)c(=N)n3CCCOC(C)C)c(=O)n2c1 | 25µM* | 12µM* | 10 | -1 | 1.5µM* | -19
Nc1nc(N)nc(-c2cccc(Br)c2)n1 | 3% | . | . | . | . | 17
CC(C)c1ccccc1-n1c(SCC(=O)c2ccc3c(c2)NC(=O)CO3)nc2ccccc2c1=O | 13µM* | -63% | -5 | -1 | ? | -30
c1ccc(Oc2nc(NC3CCCCC3)c3[nH]cnc3n2)cc1 | . | . | -5 | -3 | . | .
COc1ccc(N(CC(=O)Nc2ccc(OC)c(OC)c2)S(=O)(=O)c2ccccc2)cc1Cl | 13µM* | ? | -3 | -2 | ? | 59
O=c1c2ccccc2sn1-c1ccc(Cl)cc1Cl | . | . | . | . | . | -95*
COc1ccccc1C1c2[nH]c3ccccc3c2CCN1Cc1ccc(NC(C)=O)s1 (stereo not given) | ? | ? | 7 | 4 | ? | -19
O=C(C[C@H]1CC[C@@H]2[C@H](COC[C@@H](O)CN2C(=O)C2CC2)O1)NCc1ccccc1Cl | . | . | . | . | . | -31
C=C1[C@@H](C)CN[C@@H]1CCO | . | . | . | . | . | -1
Cc1ccc(C(=O)N2CCCCC2)cc1NC1=C(Cl)C(=O)N(Cc2ccccc2)C1=O | ? | 4.7µM* | . | . | 5.2µM* | -66*
CCOc1cc(C(=S)N2CCOCC2)ccc1OC(=O)c1ccccc1 | 12% | 0% | -28 | 2 | ? | 0
Cc1cc2nc(SCC(=O)Nc3ccccc3C(=O)O)[nH]c2cc1C | 9% | 78% | 38* | 15 | ? | 59
Cc1cc(C)c(S(=O)(=O)Nc2nccs2)c(C)c1 | 18% | 2% | -9 | -1 | 182% | 47
Cc1cc(C)c(S(=O)(=O)NCc2cccnc2)cc1C | -4% | ? | -15 | -2 | 12µM* | -7
CCN(CC)C(=O)c1cnn(-c2ccccc2)c1NC(=O)c1ccco1 | 14% | . | -13 | 5 | -10% | 9
CCCN(CC(=O)Nc1ccccc1C)C(=O)Cc1c[nH]c2ccccc12 | 5% | . | . | . | . | 28
CNC(=O)N(O)C1N(/N=C/c2ccccc2OC)C(=S)SC1(C)C (stereo not given) | -14% | -9% | 13 | -3 | 13% | -9
CC(C)(C)c1ccc(-c2nc(-c3ccncc3)no2)cc1 | -21% | 42% | 63* | 32* | ? | -70*
CCC(=O)Oc1ccc(-c2nc(-c3cccnc3)no2)cc1 | -19% | 146% | 32* | 22* | 212% | 37
SMILES | HCV inhibitor | Pf growth 48h | Shiga toxin inh | CHX counter | Pf growth 96h | HCMV antiviral
CC(C)c1ccc(OCc2nnc(SCC(=O)N3CCCCC3)o2)cc1 | ? | -9% | 27 | 32* | 86% | ?
COc1cc2c(cc1N/C=C(\C#N)c1nc(-c3ccc(F)cc3)cs1)oc1ccccc12 | 9% | 9.3µM* | -5 | 0 | ? | -27
CC(=O)c1ccc2c3c(cc(C)c2c1)CCCC3 | 11µM* | . | . | . | . | -66*
CCN(CC)S(=O)(=O)c1ccc(NCC2COc3ccccc3O2)c([N+](=O)[O-])c1 (stereo not given) | ? | ? | 21 | 20* | ? | -2
Cc1ccc2[nH]c(C(=O)N3CCN(c4cccc(Cl)c4)CC3)cc2c1 | 13% | -27% | . | 5 | -24% | -8
COc1ccc(C(=O)NNC(=O)c2ccccc2[N+](=O)[O-])cc1 | 9% | 122% | 37* | 32* | 13µM* | 39
COc1cc(C=CC(=O)c2cc(OC)c(OC)c(OC)c2)cc(OC)c1OC | ? | . | . | . | . | -97*
CCC1CN(C(=O)Nc2ccc(C)cc2)c2cc(C)ccc2O1 (stereo not given) | ? | ? | 21 | 12* | 1% | -11
COCCn1c(SCC(=O)N(C)C2CCS(=O)(=O)C2)nc2ccccc2c1=O (stereo not given) | 29% | -2% | -18 | 2 | 14% | -19
Cc1ccccc1NC(=O)Cn1cnc2c(oc3nc4c(cc32)CCCC4)c1=O | -11% | ? | 39 | 8 | ? | ?
CCOCCCNC(=O)N1CCN(S(=O)(=O)c2ccc3c(ccn3C)c2)CC1 | . | . | . | . | . | 12
Cc1ccc(Cn2c(SC(C)C(N)=O)nc3ccccc3c2=O)cc1 (stereo not given) | 2% | ? | -5 | 0 | ? | -8
O=C(c1cccc(Br)c1)c1nc2ccccc2[nH]c1=O | . | . | . | . | . | -2
COCc1c(C(=O)NC2CCCCCC2)oc2ccccc12 | 1% | -18% | 62* | 22* | -8% | 6
COC(=O)c1ccc(C(=O)N=c2sccn2C)cc1 | 2% | 93% | 79* | 40* | 143% | -18
NS(=O)(=O)c1cc(C(=O)OCC(=O)Nc2ccc(N3CCCCC3)cc2)ccc1Cl | 14% | 43% | 7 | 13* | 43% | 0
C#CCN1C(=O)S/C(=C/c2cc(C)n(CC)c2C)C1=O | -26% | 144% | 103* | 74* | 32% | 30
CCN(CC)CCNC(=O)Nc1ccc2c(c1)N(Cc1ccccc1)C(=O)c1ccccc1S2 | . | . | . | . | . | -61*
Cn1cnc(S(=O)(=O)Nc2ccc(OC(F)F)cc2)c1 | 3% | 49% | 15 | -1 | 0% | 42
Cc1ccc(Cn2ccc(NC(=O)c3cc(-c4ccc(Cl)cc4)on3)n2)cc1 | 6% | 69% | 13 | -2 | 14% | ?
CC(C)(C)c1csc(NC(=O)Cc2ccc(S(=O)(=O)N3CCOCC3)s2)n1 | ? | ? | . | . | 10µM* | ?

Compound activity: PubChem BioAssay, National Center for Advancing Translational Sciences (NCATS)
